# KB-V1 cytotox – KB-V1 MDR subline cytotoxicity | AID 1347076 | Potency, µM (doses to about 46.1 µM), hits mostly cytotoxic | KB-V1 MDR cells viability, CellTiter-Glo, 72 h | 400,000 tested, 3.4% active; note: % is set by controls: 0 for no effect and ±100 for the full control effect; nearly all actives have a fitted effect of over 60% in size
#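 Cells of the MDR subline KB-V1 are plated, dosed with compound at multiple concentrations, and incubated 72 h at 37 degrees C; CellTiter-Glo is then added and luminescence read after 10 min.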
# TSG101-PTAP inh – blocks PTAP/TSG101 interaction to inhibit HIV-1 budding. 340,000 tested, under 10 active. Potency, µM (series often up to 115 µM), without a hit: top-dose activity change, negative = inhibition, most hits filed as inhibitors. Q99816. Fluorescence polarization, FITC-PTAP peptide / Tsg101 binding; active = well fitted inhibition curve with a large enough effect in the main read-out, with a control signal flat, not every such curve was filed as active; inconclusive = small, poorly fitted or top-dose-only effect, or effect the other way, or a change in a side signal; inactive = no such curve, though single readings can be large or run the other way; note: % of control where 0% means no effect
# Target sequence (Q99816 whole entry, looked up): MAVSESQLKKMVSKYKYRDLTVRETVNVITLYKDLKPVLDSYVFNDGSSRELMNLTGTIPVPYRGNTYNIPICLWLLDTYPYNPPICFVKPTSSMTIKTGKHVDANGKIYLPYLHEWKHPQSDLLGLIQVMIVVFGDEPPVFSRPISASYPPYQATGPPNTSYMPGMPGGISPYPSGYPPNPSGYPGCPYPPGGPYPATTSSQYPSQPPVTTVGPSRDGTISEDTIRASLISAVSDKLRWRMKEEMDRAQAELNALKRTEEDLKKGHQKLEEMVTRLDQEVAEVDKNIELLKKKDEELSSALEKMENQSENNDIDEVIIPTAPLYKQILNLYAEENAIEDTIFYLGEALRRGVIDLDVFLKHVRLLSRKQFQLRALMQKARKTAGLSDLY
#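 Compounds were pin-transferred onto Tsg101 binding domain (10 uM final) in HEPES pH 7.5 buffer, then FITC-PTAP peptide was added at 50 nM final. After 20 min at RT, polarization reported peptide displacement across a qHTS concentration series.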
# SW480 rerep – induces DNA re-replication in SW480 colon adenocarcinoma cells. Potency, µM (top dose mostly 46.1 µM), without a hit: at the top dose re-replication activation, hits mostly activators. AID 624297. 340,000 tested, 1.8% active. SW480 DNA re-replication, Hoechst DNA content imaging, 48 h; note: % of control where 0% means no effect; nearly all actives have a fitted effect of over 55% in size
#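 Quantitative HTS format with DMSO vehicle controls; 48 hr drug incubation at 37 C, then 40 min Hoechst staining and scanning imager measurement at 405 nm excitation.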
# KB-3-1 tox – KB-3-1 parental cell cytotoxicity. Potency, µM (titrated, usually from 46.1 µM), hits mostly cytotoxic. 400,000 tested, 1.4% active. KB-3-1 viability, CellTiter-Glo ATP luminescence, 72 h; note: % is set by controls: 0 for no effect and ±100 for the full control effect; nearly all actives have a fitted effect of over 60% in size
#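 Screening of KB-3-1 cells (DMEM, 10% FBS, phenol-red free) ran from lowest to highest compound concentration; after 72 h at 37 °C viability was read luminescently and curves fitted.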
# RGS4 inhibitor – human RGS4 inhibition; P49798; Potency, µM (titrated, usually from 114 µM), inactives show top-dose activity change, negative = inhibition, actives largely listed as inhibitors; 390,000 tested, 0.039% active; Transcreener GDP fluorescence polarization, RGS4-accelerated GTP hydrolysis; note: % is set by controls: 0 for no effect and ±100 for the full control effect; nearly all actives have a fitted effect of over 75% in size
# Target sequence (P49798 whole entry, looked up): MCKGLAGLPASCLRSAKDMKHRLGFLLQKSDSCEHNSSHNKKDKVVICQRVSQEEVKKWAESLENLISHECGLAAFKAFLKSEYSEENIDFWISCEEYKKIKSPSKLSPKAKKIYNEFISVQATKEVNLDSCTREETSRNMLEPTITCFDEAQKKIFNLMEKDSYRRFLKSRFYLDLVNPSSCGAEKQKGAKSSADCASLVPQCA
#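 MLSMR compounds (23 nl, pin-transferred) preincubated 10 min at room temperature with a 500nM (2x) first reagent, then RGS4 at 900nM (2x) plus Transcreener GDP mix added; fluorescence polarization (620/688 nm) read before and after 90 min at 30 °C.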
# MCF10A rerep – DNA re-replication induction in MCF 10a cells. Potency, µM (series often up to 46.1 µM), for inactives: at the top dose activity, positive = re-replication, actives largely listed as activators. AID 624296. 350,000 tested, 2.9% active. MCF 10A DNA re-replication, Hoechst nuclear intensity, 48 h; note: % of control where 0% means no effect; nearly all actives have a fitted effect of over 50% in size
# Starred values were filed as active, the others as inactive; i = inactive; ? = inconclusive; . = no result shown; [ ] = remark or other dose. Shown are actives, neighbours in structure and some others; about 6.6% of the full set was active somewhere. Unless noted, calls come from the whole dose curve; as a rule, active = well fitted curve in the direction sought with a large enough effect; inconclusive = small, poorly fitted or top-dose-only effect, or another doubt; inactive = no such curve, though single readings can be large; an effect the other way counts as inactive or inconclusive. Potency is the fitted concentration of half-maximal effect.
SMILES,KB-V1 cytotox,TSG101-PTAP inh,SW480 rerep,KB-3-1 tox,RGS4 inhibitor,MCF10A rerep
COc1ccc(N2CCN(C(=O)Cc3nn(C)c(=O)c4ccccc34)CC2)cc1,15µM*,-1%,-9%,i,3%[11.4 µM],-12%
O=C(CCCl)Nc1cc(SCCO)cc([N+](=O)[O-])c1,i,.,-5%,i,4%,-5%
COc1ccc2cccc(N3CCN(CCNC(=O)c4ccc(F)cc4)CC3)c2c1,.,.,.,.,-151%[56.9 µM],.
COC(=O)c1nc2nc(C)cc(C(F)(F)F)n2n1,i,-6%,-25%,i,13%,11%
COc1ccccc1-c1nnc(C2CCN(C(=O)c3cccc(C)c3)CC2)o1,i,.,.,i,-5%,.
COc1cccc(/C=N/Nc2ncnc(Cl)c2N)c1O,?,-6%,?,?,-18%,?
CS(=O)(=O)N1CCN(c2ccc(C(=O)NC34CC5CC(CC(C5)C3)C4)cc2[N+](=O)[O-])CC1,i,0%,-4%,i,?,-1%
CN(Cc1ccccc1)C(=O)CSc1cc(=O)n(C)c2ccccc12,?,-1%,-1%,i,17%,3%
CC(=O)N1CCC2(CC1)CC(=O)c1cc(OCC(=O)NCc3ccc(C)cc3)ccc1O2,18µM*,-5%,1%,i,-5%,17%
O=c1c2ccccc2nc(SCc2ccc([N+](=O)[O-])cc2)n1CCCO,2.9µM*,0%,10%,i,-31%,16%
Nc1c(C(=O)N2CCOCC2)sc(=S)n1-c1ccccc1,?,-2%,-12%,i,?,21%
COc1ccc(NC(=O)CN(C)C(=O)c2cc(-c3ccc(Cl)cc3)nc3ccccc23)cc1,?,1%,9%,i,-33%,18µM*
COc1ccc(N2CCN(c3cc(C(=O)NC4CCCCC4)ncn3)CC2)cc1OC,15µM*,.,.,i,.,.
COC(=O)c1sc2nc(N3CCCCC3)c3c(c2c1N)CCCC3,i,-3%,1%[9.22 µM],i,-15%,7.1µM*
O=C(Nc1cccc([N+](=O)[O-])c1)c1ccc2c(c1)OCCO2,21µM*,-3%,-115%,?,-14%,7%
COc1ccc(C(C)=O)cc1COC(=O)C1CCN(C(=O)c2ccc(Cl)cc2)CC1,i,0%,-1%,i,-8%,0%
CC(C)(C)c1cnnn1-c1ccc(/C=N/Nc2ccc([N+](=O)[O-])cc2)cc1,i,-5%,18µM*,?,16%[11.4 µM],?
CCCOc1cccc(C2c3c(-c4ccccc4O)n[nH]c3C(=O)N2Cc2ccco2)c1 (centres undefined),.,.,.,.,-16%,.
CC(Oc1ccccc1)C(=O)N[C@@H]1C(=O)N2C(C(=O)O)C(C)(C)S[C@H]12 (some centres undefined),i,.,.,i,.,.
Cc1ccc(-n2c3c(cc(-c4nc(-c5ccc(Cl)cc5)cs4)c2=O)C(=O)CC(C)(C)C3)cc1,i,.,.,i,-18%,.
COc1cccc(C(C(=O)Nc2ccc(F)cc2)N(C(=O)Cn2nnc3ccccc32)C2CC2)c1 (centres undefined),?,-9%,?,i,10%,-6%
Cc1nc(N2CCN(c3ccccn3)CC2)c2c(C)c(C(=O)Nc3ccc(F)cc3F)sc2n1,12µM*,-7%,?,i,2%,?
CN(C(=O)CSc1nc2ccc(NC(=O)COc3ccc(Cl)cc3)cc2s1)c1ccccc1,21µM*,.,.,?,6%,.
COc1ccc(CC(=O)NNC2=Nc3cccc4cccc2c34)cc1,i,-3%,16µM*,i,3%,21µM*
CCOC(=O)C1=CN(C(=O)OC(C)(C)C)C(CN2C(=O)COCC2=O)C1 (centres undefined),.,.,.,.,-29%,.
SMILES,KB-V1 cytotox,TSG101-PTAP inh,SW480 rerep,KB-3-1 tox,RGS4 inhibitor,MCF10A rerep
COc1ccc(/C=N/Nc2nc(=O)[nH]nc2C)cc1OC,i,-27%,2.9µM*,i,6%,?
Fc1cccc2sc(Nc3nc4ccccc4s3)nc12,21µM*,-1%,3%,i,-9%,?
CCn1c(SCC(=O)c2ccccc2)nnc1-c1cc2cc(Br)ccc2o1,18µM*,-3%,8%,?,-36%,?
Oc1c(CN2CCCCC2)cc(COCc2ccccc2)c2cccnc12,?,0%,3.2µM*,5.2µM*,-22%,16µM*
COc1ccc(CNC(=O)Cn2nc(N3CCN(c4ccccc4)CC3)ccc2=O)c(OC)c1,i,.,.,i,-12%,.
COc1ccccc1NC1=C(N2CCCCC2)C(=O)c2ccccc2C1=O,i,-4%,4.6µM*,2.6µM*,-15%,3.3µM*
CC(C)(C)c1cc(/C=N/NC(=O)Cc2nc3ccccc3[nH]2)cc(C(C)(C)C)c1O,i,0%,?,i,-9%,?
Cn1cc(CN(CCCN2CCOCC2)C(=S)Nc2cccc(Cl)c2)c2ccccc21,i,0%,16µM*,i,25%,23µM*
COc1ccc(-n2nc3c(N4CCC(C(=O)NCCc5ccccc5C)CC4)nnc(C)c3c2C)cc1,i,-2%,?,i,30%,9.2µM*
Cc1cc2nc(C)n(CCCNC(=O)Nc3cccc4ccccc34)c2cc1C,16µM*,-7%,5%,?,?,?
COc1cccc(-c2nnc(NC(=O)c3ccc4ncsc4c3)o2)c1,?,-2%,-12%,?,-50%,6.5µM*
C=C1C=C(C(F)F)n2ncc(C(=O)NCc3ccc(F)cc3)c2N1,i,.,.,i,.,.
CCOCCCNC(=O)c1ccc(C2SCC(=O)N2Cc2ccccc2)cc1 (centres undefined),5.8µM*,-3%,-2%,i,-22%,2%
O=C(O)c1ccc(Nc2cc(Cl)c3nonc3c2[N+](=O)[O-])cc1,i,-6%,?,i,-79%,-6%
COc1cc2c(=O)n(Cc3ccccc3Cl)c(=O)n(CC(=O)Nc3ccc(C)c(C)c3)c2cc1OC,i,.,.,i,16%,.
Cc1ccc(-c2nnc(NC(=O)Nc3ccc4ccccc4c3)s2)cc1,?,.,.,i,.,.
Cc1ccc(C)c(N2CCN(C(=O)CCc3c(C)nn(-c4ccc(N5CCCC5)nn4)c3C)CC2)c1,.,.,.,.,5%,.
COc1cccc(N/C(SCc2ccccc2F)=C(/C#N)C(=O)NCc2cccs2)c1,16µM*,1%,?,i,-12%,?
Cc1cc(C)cc(-n2c(SCC(N)=O)nc3c(oc4ccccc43)c2=O)c1,i,.,.,i,-6%,.
